Screening data (PubChem BioAssay)
EBV gp42 block – blocks Epstein-Barr virus glycoprotein 42 binding; Fluorescence polarization binding assay, mP read-out; 0.42% of 220,000 active; inhibition, % (tested at 21.74 µM); Q1HVG2; AID 1085; in the data active means inhibition above about 50%
Target sequence (Q1HVG2 whole entry, looked up): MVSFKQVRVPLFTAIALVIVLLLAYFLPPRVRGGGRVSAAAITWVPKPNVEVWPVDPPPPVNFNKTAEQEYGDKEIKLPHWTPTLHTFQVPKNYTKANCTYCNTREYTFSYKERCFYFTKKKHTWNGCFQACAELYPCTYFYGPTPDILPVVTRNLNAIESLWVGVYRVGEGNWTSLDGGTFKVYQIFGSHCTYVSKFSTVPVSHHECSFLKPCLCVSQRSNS
E coli Lon inh – inhibitors of E. coli Lon protease; 0.42% of 360,000 active; P0A9M0; inhibition, % at 7.94 µM; purified E. coli Lon protease, fluorescence polarization; in the data active means inhibition above about 13%, passing the limit was not always enough;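 further: 0% = enzyme with probe and DMSO and 100% = no enzyme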
GLD-1 RNA inh – GLD-1-TGE RNA interaction inhibition (C. elegans). Q17339. purified GLD-1 + fluorescein TGE RNA, fluorescence polarization. inhibition, % at 5.96 µM. 0.44% of 320,000 active. AID 2280;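 active means percent inhibition above a per-plate cutoff, the plate mean of test compounds plus 3 SD, cut at about 30% in these data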;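 further: 0% = DMSO wells with GLD-1 and probe and 100% = wells lacking GLD-1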
MEX-5 binding – C. elegans MEX-5 TCR-2 RNA binding activity; Q9XUB2; AID 1832; 0.38% of 300,000 active; activity score (negative = inhibition of binding), % at 10 µM; MEX-5/FITC-TCR2 RNA binding, fluorescence polarization; stronger effect = lower value;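 active means inhibition past about -25% in most replicates, and total fluorescence under double the plate's negative control median, limit read from the data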;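 further: 0% = DMSO and -100% = 5 µM competing unlabeled TCR2 RNA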
Bcl-xL primary – inhibitors of human Bcl-xL | Q07817 | GST-Bcl-xL / FITC-Bim BH3 peptide fluorescence polarization | inhibition, % at 10.9 µM | 0.7% of 320,000 active | AID 2129;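 active means inhibition above the mean of all tested compounds plus 3 SD, cutoff set per campaign, cut at about 30% in these data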;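 further: 0% = DMSO wells and 100% = unlabeled Bim-BH3 peptide competitor; inhibitors lower millipolarization by displacing the labeled peptide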
Target sequence (Q07817 whole entry, looked up): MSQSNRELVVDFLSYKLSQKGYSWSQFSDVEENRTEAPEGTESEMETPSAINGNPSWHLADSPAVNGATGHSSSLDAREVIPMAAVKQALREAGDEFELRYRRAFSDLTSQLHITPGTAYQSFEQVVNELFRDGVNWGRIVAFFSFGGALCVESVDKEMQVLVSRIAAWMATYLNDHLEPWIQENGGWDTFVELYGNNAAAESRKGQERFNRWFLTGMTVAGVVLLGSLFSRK
MCL1-BIM inh – disrupts human MCL1 binding to BIM-BH3 peptide; inhibition, % at 10.9 µM; 0.68% of 320,000 active; Q07820; GST-MCL1 / FITC-Bim-BH3 fluorescence polarization;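 active means inhibition above the mean inhibition of all tested compounds plus 3 SD, set per campaign, cut at about 40% in these data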;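 further: 0% = DMSO wells and 100% = unlabeled Bim-BH3 peptide control; higher means more loss of mP so more displacement of Bim peptide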
E coli Lon conf – confirmation of E. coli Lon protease inhibitors. 31% of 1,400 active. inhibition, % at 7.94 µM. AID 602230. purified E. coli Lon, fluorescence polarization. shares compounds with E coli Lon inh; in the data active means inhibition above about 16%;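 further: 0% = enzyme with probe and DMSO and 100% = no enzyme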
Starred values were filed as active, the others as inactive; . = not tested or not shown; + = active, no number. In the library only some 1.5% were active in any assay of this set; here they are far more common.

SMILES | EBV gp42 block | E coli Lon inh | GLD-1 RNA inh | MEX-5 binding | Bcl-xL primary | MCL1-BIM inh | E coli Lon conf
COc1ccc(CNC(=O)CN(c2ccc(C)cc2)S(=O)(=O)c2c(C)nn(C)c2C)cc1 | . | 1 | 4 | 1 | 13 | 8 | .
COCc1nc2ccccc2n1Cc1ccccc1 | -9 | 11 | -4 | 0 | 2 | -3 | .
Cc1[nH]c2ccccc2c1/C=N\NC(=O)c1ccco1 | . | 159* | . | . | . | . | -2
CCOc1cc(/C=C2\COc3ccccc3C2=O)cc(Br)c1OCC(=O)N(C)C | . | 6 | 3 | 1 | 5 | 5 | .
CCCCNC(=O)c1cc(-c2ccc(OC)cc2)on1 | -19 | 23* | 7 | 3 | -2 | 1 | -6
CCOC(=O)N1CCN(Cc2nc3ccc([N+](=O)[O-])cc3c(=O)n2-c2ccccc2F)CC1 | . | 18* | 2 | 1 | 0 | 3 | 0
O=C(COc1ccc(F)cc1)Nc1nc(-c2ccccn2)cs1 | . | 19* | 6 | 0 | 5 | -2 | -10
CCCCOc1cccc(C(=O)NC(=S)Nc2cccnc2)c1 | -13 | 19* | -5 | 2 | 2 | 11 | -46
CC(=O)c1c(C)[nH]c(C(=O)CSc2nnc(-c3ccccc3)n2Cc2ccc3c(c2)OCO3)c1C | -9 | 18* | -4 | -2 | -6 | -14 | 4
CCN1CCN(C(CNS(=O)(=O)c2ccccc2)c2cccnc2)CC1 (centres undefined) | . | 19* | 7 | 3 | 6 | 3 | -6
CCCCC1=CC2=C(c3ccco3)C(=O)C(C)(OC(=O)c3ccc(OC)cc3)C(=O)C2=CN1CCOC (centres undefined) | 13 | 48* | 16 | -5 | 18 | 23 | 12
CCCCc1ccc(NC(=S)N2CCCC(C)C2)cc1 (centres undefined) | -3 | 2 | 7 | 0 | 1 | 3 | .
CCOP(=O)(OCC)C(Nc1ccccc1)c1ccccc1C(F)(F)F (centres undefined) | -21 | -3 | -1 | 2 | 1 | 7 | .
CC(=O)N1C(=O)c2cccc3cccc(c23)C(=O)N1C(C)=O | -17 | . | -2 | 0 | -3 | -3 | .
CCC(C)(C)n1nnnc1C(C(C)C)N(Cc1ccco1)Cc1cc2cc3c(cc2[nH]c1=O)OCO3 (centres undefined) | -19 | 36* | 28 | 0 | 45* | 46* | 52*
OC(c1ccccc1)c1ncc(-c2cccc(C(F)(F)F)c2)[nH]1 (centres undefined) | . | -2 | . | . | . | . | .
O=C(Nc1ccc(C(=O)N2CCN(c3ccc(Cl)cc3)CC2)cc1)C1=CSCCO1 | . | 25* | 2 | 1 | 9 | 0 | 2
CSC1=NC(=O)/C(=C/c2ccc(SC)cc2)S1 | -45 | 25* | -5 | -4 | 4 | -7 | -4
CC[C@]12c3[nH]c4cc(-c5ccco5)ccc4c3CCN1C(=O)[C@@H](CC(=O)NCCCOC)C[C@@H]2C(=O)N1CCN(C(=O)c2ccco2)CC1 | . | -10 | . | . | . | . | .
Cc1ccc(-c2csc3ncn(CC(=O)NCC(c4ccco4)N4CCCC4)c(=O)c23)cc1 (centres undefined) | . | 1 | -1 | . | -1 | -3 | .
Cc1cccc(NC(=O)NCC(F)(F)F)n1 | -10 | 27* | -2 | -1 | 3 | 4 | 14
COC(=O)CCC(=O)OC1(C)C(=O)C=C2C=C(C3CC3)N(CC(C)C)C=C2C1=O (centres undefined) | -4 | . | . | -6 | . | . | .
O=C(NN1S(=O)(=O)c2ccccc2S1(=O)=O)c1ccc(Br)cc1 | -12 | 5 | 3 | 1 | 8 | 3 | .
COc1cc(N2N=C(c3ccccc3)CC2c2ccccc2)c(C=O)cc1C=O (centres undefined) | . | 6 | 2 | -4 | 6 | 8 | .
O=C(Nc1cccc([N+](=O)[O-])c1)Nc1cccc([N+](=O)[O-])c1 | 3 | 10 | 4 | -1 | 6 | 4 | .
SMILES | EBV gp42 block | E coli Lon inh | GLD-1 RNA inh | MEX-5 binding | Bcl-xL primary | MCL1-BIM inh | E coli Lon conf
Cc1ccc(/C=C/C(=O)c2c(C)cc(C)[nH]c2=O)cc1 | 0 | -6 | 3 | 2 | 0 | 3 | .
Cc1cccc(Cn2c(NC3CCCC3)nc3c2c(=O)[nH]c(=O)n3C)c1 | . | -14 | . | . | . | . | .
CCn1c(COc2ccccc2)nnc1SCC(=O)NC1CC1 | . | -10 | 4 | 0 | 4 | 6 | .
c1cc2c3c(cccc3c1)C(N1CCCCC1)=N2 | 27 | 27* | 30 | -18 | 27 | 27 | 52*
COc1cc(Cl)c(C)cc1NC(=O)COC(=O)C1=COCCO1 | . | 0 | 6 | -2 | 3 | 4 | .
CSCCC(NS(=O)(=O)c1cccc(C(F)(F)F)c1)C(=O)N1CCN(C(=O)c2ccco2)CC1 (centres undefined) | . | 52* | . | . | . | . | 2
Cc1cc(F)ccc1Oc1cc(NN2CCCCC2)c([N+](=O)[O-])cc1[N+](=O)[O-] | . | -3 | 0 | -1 | 0 | 4 | .
COc1cc2sc3cc(NCCCN4CCOCC4)ccc3c(=O)c2cc1OC | . | 9 | 0 | . | . | . | .
Cc1cccc(OCC(O)CN2C(C)(C)CC(O)CC2(C)C)c1 (centres undefined) | -9 | 14* | 6 | 0 | 6 | 5 | -2
O=[N+]([O-])c1c(NCCO)cc(N2CCC3(CC2)OCCO3)c2nonc12 | 0 | -4 | -12 | -2 | -1 | -2 | .
CCCCC1=CC2=C(c3ccco3)C(=O)C(C)(OC(=O)c3ccc(OC)cc3)C(=O)C2=CN1CCc1ccccn1 (centres undefined) | 46 | 37* | 16 | -11 | 13 | 23 | -18
COc1ccc(N(CC(=O)Nc2ccc(S(=O)(=O)N3CCOCC3)cc2)S(C)(=O)=O)cc1OC | . | 16* | . | . | . | . | 6
C#CCCOC(=O)N1C2=NC(C(=O)OC)=C(C(=O)OC)[C@@H]3N(CC=C)c4ccccc4[C@]23C[C@H]1C(=O)OC | -23 | -3 | 4 | 1 | 4 | -4 | .
COc1cc(OC)c(C2Nc3ccccc3NC3=C2C(=O)CC(C)(C)C3)cc1OC (centres undefined) | . | 17* | 5 | -1 | 4 | 10 | -8
O=C(c1ccc2c(c1)CCN2S(=O)(=O)c1ccccc1)N1CCN(c2ccccc2F)CC1 | . | 18* | 1 | 2 | 2 | 29 | 4
O=C(O)/C=C/C(=O)Nc1ccc(C(=O)c2ccccc2)cc1 | -5 | 1 | -6 | -1 | 10 | -3 | .
COc1cccc(Nc2ccccc2C(=O)O)c1 | -8 | 6 | 5 | 2 | 5 | 8 | .
CCO[C@H]1OC(C(=O)N2CCN(Cc3ccccc3)CC2)=C[C@@H](C)[C@@H]1CCCO | -10 | 28* | 3 | 1 | 6 | 3 | 5
CN(C)CCCn1c2c3ccccc3ccc2c2oc(=O)c3ccccc3c21 | . | + | . | . | . | . | 23*
